# Measurements: PubChem BioAssay AID651635 (National Center for Advancing Translational Sciences (NCATS), 2012)
# Hit rate of the full screen: of about 400,000 compounds, about 1,900 (0.47%) were called active. A call without a number means that no potency is given here. Inconclusive results (about 14%) are left out. The sample holds actives, similar compounds and a random draw of the others, so the mix is not that of the screen. The call rests on the fitted dose curve; in most records, active means well fitted cell-killing curve with a large enough effect; inconclusive means small, poorly fitted or top-dose-only effect, or effect the other way; inactive means no such curve, though single readings can be large or run the other way.
# Experiment: Viability Counterscreen for Primary qHTS for Inhibitors of ATXN expression; further: nearly all actives have a fitted effect of over 40% in size
# Conditions: S2 cells (HEK-293 line with an ATXN2-luciferase reporter) viability, CellTiter-Fluor protease fluorescence, 24 h; series mostly up to 56.7 µM
# Excerpt: Spinocerebellar ataxia type 2 (SCA2) is a multisystem neurodegenerative disease caused by a dominantly-acting mutation leading to expansion of a polyQ domain in the ataxin-2 protein (ATXN2). SCA2 patients develop progressive ataxia and later lose function in other neuronal systems. Prominent parkinsonian signs develop in some patients. Similar to many neurodegenerative disorders, no symptomatic or disease-modifying treatments are known.
# The primary objective of the proposed research is to identify compounds inhibiting ATXN2 expression and to test them for efficacy in SCA2 mouse models. To this end, we have developed a cell-based assay paired with an in vivo mouse model using identical luciferase expression constructs. This approach takes advantage of an ATXN2-luciferase transgene, with the luciferase gene flanked by the upstream and downstream portions of the ATXN2 gene. This primary assay was tested against the NIH Molecular Libraries Small Molecule Repository (MLSMR).
# NIH Chemical Genomics Center [NCGC]
# NIH Molecular Libraries Probe Centers Network [MLPCN]
# Assay Submitter (PI): Daniel Scoles, University of Utah
# PROTOCOL TABLE (as described by Inglese J, Shamu CE and Guy RK. 2007)
# SEQUENCE No. (e.g., 1, 2, 3, etc.); […] (e.g., Cells, Incubation, Reagent, etc.); VALUE; DESCRIPTION.
# 1; Cells; 4 uL; white, solid bottom, 1536-well Greiner assay plate.
# 2; Incubation; 2 hr; 37 degree C in 5% humidified CO2.
# 3; Compounds; 23 nL; Kalypsis pintool (Wako USA) equipped with a 1536-well pin head.
# 4; Incubation; 24 hr; 37 degree C in 5% humidified CO2.
# 5; Reagent; 1 uL; Gly-Phe-7-Amino-4-trifluoromethylcoumarin.
# 6; Incubation; 30 min; 37 degree C in 5% humidified CO2.
# 7; Detection; Fluorescence; ViewLux plate reader (PerkinElmer).
# 8; Reagent; 3 uL; SteadyGlo luciferase solution (Promega).
# 9; Incubation; 5 min; room temperature.
# 10; Detection; Luminescence; ViewLux plate reader (PerkinElmer).
# NOTES (numbers refer to Sequence numbers above)
# 1. S2 cells expressing ATXN2-luciferase reporter were suspended in phenol-red free DMEM and dispensed in assay plates using a Multidrop Combi dispenser (Thermo Fisher Scientific).
# 2. Assay plates were incubated. Evaporation was prevented by covering assay plates with metal lids containing holes to allow gas diffusion.
# 3. […] Vehicle-only plates, with DMSO being pin-transferred to columns 5-48, were inserted uniformly at the beginning and the end of each library to monitor and record any shifts in assay performance.
# 5. 125 uM Gly-Phe-7-Amino-4-trifluoromethylcoumarin (MP Biomedicals) working concentration was used at a final concentration of 25 uM.
# 7. To assess cell viability; the assay plates were read using the ViewLux high-throughput CCD imager (PerkinElmer), wherein single end-point fluorescence measurement was acquired (excitation 405/10; emission 540/25 nm).
# 8. Detection reagent SteadyGlo Luciferase (Promega) was added to the assay plate.
# 10. Luminescence is then measured on the ViewLux imager equipped with a clear emission filter using a 2 sec exposure. All screening operations were performed on a fully integrated robotic system (Kalypsys) containing one RX-130 and two RX-90 anthropomorphic robotic arms (Staubli).
# Inglese J, Shamu CE and Guy RK, Reporting data from high throughput screening of small molecule libraries, Nature Chemical Biology, 2007, 3(8): 438-441. doi.org/10.1038/nchembio0807-438.
# Potency means the concentration at half of the fitted maximal effect.
row,SMILES,Potency
1,CC[C@H](C)CCCCC(=O)N[C@@H](CCN)C(=O)N[C@H](C(=O)N[C@@H](CCN)C(=O)N[C@H]1CCNC(=O)[C@@H]([C@H](C)O)NC(=O)[C@H](CCN)NC(=O)[C@H](CCN)NC(=O)[C@H](CC(C)C)NC(=O)[C@@H](CC(C)C)NC(=O)[C@H](CCN)NC1=O)[C@@H](C)O,inactive
2,Cn1c(=O)c2c(ncn2CCc2ccccc2)n(C)c1=O,inactive
3,O=C(OCc1cn([C@@H]2C[C@H](c3ccc(Cl)cc3)N(Cc3cccs3)C[C@H]2O)nn1)c1ccccc1,inactive
4,COc1ccc(NC(=O)C2Cc3c(-c4ccc(Cl)cc4)ccnc3O2)cc1 (configuration not stated),inactive
5,Cc1nnc(N2CCC(C(=O)Nc3ccc(F)cc3)CC2)c2nn(-c3ccc(Cl)cc3)c(C)c12,20 µM (active)
6,CCc1ccccc1N1CC(c2nc3ccccc3n2CCCCOc2ccccc2)CC1=O (configuration not stated),inactive
7,CCOc1ccc(NC(=O)CSc2c3c(nc4ccccc24)CCCC3)cc1,25.1 µM (active)
8,COc1ccc(-n2nc3c(N4CCC(C(=O)NCc5ccccc5)CC4)nnc(C)c3c2C)cc1,inactive
9,CCCCOCCOC(=O)c1cccnc1,inactive
10,COc1cc(OC)cc(C(=O)Nc2ccc3nc(Nc4cccc(C(F)(F)F)c4)cc(C)c3c2)c1,inactive
11,Cc1cccc(C)c1NC(=O)c1ccc(N)cc1,inactive
12,Cc1ccc(NS(=O)(=O)c2cc3c(cc2Br)NC(=O)CO3)cc1C,inactive
13,COc1ccc(CN(C)CCn2cc(C(=O)N3CCSCC3)nn2)cc1C,inactive
14,C=C1C(=CC=C2CCC[C@]3(C)[C@@H]([C@H](C)C=C[C@H](C)C(C)C)CC[C@@H]23)C[C@@H](O)C[C@@H]1O,inactive
15,Cc1cc(Nc2cccc(C(F)(F)F)c2)nc2ccc(NC(=O)c3ccc(=O)[nH]c3)cc12,inactive
16,COc1cccc(NC(=O)Nc2ccc(F)cc2)c1,inactive
17,CCc1ccccc1NC(=O)[C@@H]1CCC(=O)N1C1OC(=O)c2c1ccc(OC)c2OC (some centres not stated),inactive
18,O=C(CCl)Nc1ccc(Sc2ccc(NC(=O)CCl)cc2)cc1,11.2 µM (active)
19,CCCCNC(=O)C(C)N(CCN(C)C)C(=O)CCCCCN1C(=O)NC(c2ccc(Cl)cc2)C(C(=O)OCc2ccccc2)=C1C (configuration not stated),22.4 µM (active)
20,COC(=O)c1cc(OC)ccc1-c1ccc(OC)cc1,inactive
21,COc1cccc(CN2CCC3(CC2)c2ccccc2[C@@H](NC(=O)c2ccccc2OC)[C@@H]3O)c1,inactive
22,CC[C@]1(O)C[C@@H]2CN(CCc3c([nH]c4ccccc34)[C@@](C(=O)OC)(c3cc4c(cc3OC)N(C)[C@H]3[C@@](O)(C(=O)OC)[C@H](OC(C)=O)[C@]5(CC)C=CCN6CC[C@]43[C@@H]65)C2)C1,1 µM (active)
23,CCOc1ccc(-c2n[nH]c3c2C(c2ccccc2OC)N(c2ccc(Br)cc2)C3=O)cc1 (configuration not stated),inactive

row,SMILES,Potency
1,CCOc1ccc(N2CC(c3nc4ccccc4n3CCOc3ccc(OC)cc3)CC2=O)cc1 (configuration not stated),inactive
2,c1ccc(CN2CCN(Cc3ccc4c(c3)CN(Cc3c[nH]c5ccccc35)CCO4)CC2)nc1,inactive
3,Cc1ncc2c(c1CNS(=O)(=O)N(C)C)CCN(C(=O)c1ccccc1F)C2,inactive
4,COc1cc(=O)n2c(c1C(=O)NC(C)c1ccco1)CCN(Cc1cc(C)cc(C)c1)CC2 (configuration not stated),inactive
5,COc1cc(=O)n2c(c1C(=O)NCc1ccco1)CCN(Cc1ccccc1)CC2,inactive
6,O=C(NN=Cc1ccc([N+](=O)[O-])cc1)C1CC1,inactive
7,COc1ccc(C(N)c2csc(NC(=O)Nc3cccc(C(F)(F)F)c3)n2)cc1 (configuration not stated),17.8 µM (active)
8,O=c1[nH]nc(SCCS(=O)(=O)c2ccc(F)cc2)n1-c1ccccc1C(F)(F)F,11.2 µM (active)
9,COc1cnc(-c2ccccn2)nc1Oc1ccc(C(C)(C)C)cc1,10 µM (active)
10,COc1ccc(-c2csc(C(O)c3cccc(Cl)c3)n2)cn1 (configuration not stated),inactive
11,COc1cccc(NC(=O)C2CCN(c3cc(C)nc4c(-c5ccc(Cl)cc5)c(C)nn34)CC2)c1,inactive
12,COc1ccc(CN2CCC3(CCC(CNC(=O)c4ccco4)O3)CC2)cc1OC (configuration not stated),inactive
13,CC1(C)OC[C@@H](COC(=O)CCc2ccc(OC[C@@H](O)CNCCNC(=O)N3CCOCC3)cc2)O1,inactive
14,Oc1ccc(Br)cc1/C=N/Nc1ccccn1,0.251 µM (active)
15,O=[N+]([O-])c1cc(S(=O)(=O)Nc2cccc(Cl)c2)ccc1N=Nc1c(O)[nH]c2ccccc12,28.2 µM (active)
16,CC(C)N=C1CCCC1C(=S)SSC(=S)C1CCCC1=NC(C)C (configuration not stated),0.282 µM (active)
17,COc1ccccc1C(=O)N[C@@H]1c2ccccc2C2(CCN(C(=O)c3csnn3)CC2)[C@H]1OC,inactive
18,COc1ccc2c(c1OC)C(=O)OC2Nc1nc(-c2ccccc2)cs1 (configuration not stated),20 µM (active)
19,CCC1CN(CCNC(=O)c2cccnc2C)Cc2cc(OC)ccc2O1 (configuration not stated),inactive
20,CC1CCCN(CC(=O)Nc2cc(Cl)ccc2Oc2ccccc2)C1 (configuration not stated),inactive
21,CC(=O)N1Cc2cc(C(=O)NCc3cccc(F)c3)nc(-c3cccc(C4=CCCC4)c3)c2[C@H]1CCO,inactive
22,O=C(CCc1ccc(O)cc1)NN=Cc1cc(Br)ccc1O,inactive
23,COc1ccc(-c2cc(C)nc3nc(N)nn23)cc1,inactive

row,SMILES,Potency
1,CCCCOC(=O)/C(C#N)=C/c1ccc(-c2cccc(C(F)(F)F)c2)o1,inactive
2,Cc1ccc(-c2csc(-c3c[nH]c4ccccc34)n2)cc1,inactive
3,O=[N+]([O-])c1ccc(C=Nc2ccc(Cl)cc2Cl)s1,11.2 µM (active)
4,Oc1ccc(N=Nc2nccs2)c(O)c1,10 µM (active)
5,Cc1ccc(-c2ccnc(-n3ncc(C(=O)N(C)Cc4cccc5ncccc45)c3C3CC3)n2)o1,inactive
6,COCC1CCCN(Cc2ccc3c(c2)CN(C(=O)c2ccnn2C)CCO3)C1 (configuration not stated),inactive
7,Cc1cnc(C(=O)N2CCOc3ccc(CN4CCCC(C(=O)c5cccnc5)C4)cc3C2)[nH]1 (configuration not stated),inactive
8,CCC(=O)Nc1ccc(Nc2nc(Cl)nc(Nc3ccc(NC(=O)CC)cc3)n2)cc1,inactive
9,C=CCC[C@H](CCCCC)OC(=O)/C=C/[C@H](O)[C@@H](O)C[C@@H](O)CC=C,inactive
10,COc1cc(Cn2c3ccc(NC(=O)CC(C)c4ccccc4)cc3c(=O)n2C)ccc1F (configuration not stated),inactive
11,Cc1cc(NS(=O)(=O)c2ccc(NC(=O)c3cccnc3)cc2)nc(C)n1,inactive
12,CC(=O)Nc1ccc(C=Cc2ccc([N+](=O)[O-])cc2)cc1,inactive
13,OCC1CCCN(c2nc3cc4c(cc3cc2CNCc2cccs2)OCO4)C1 (configuration not stated),inactive
14,Cc1cccc(Cc2c(C)nc3nc(SCc4ccccc4Cl)nn3c2C)c1,inactive
15,COC(=O)c1ccccc1-c1cc(C)cc2c1OC(CNC(=O)C1CCOC1)C2 (configuration not stated),inactive
16,CC(C)Oc1ccc(CN2CCC2(C)C(=O)NCc2ccc(C(F)(F)F)cc2)cc1 (configuration not stated),inactive
17,COc1cncc(-c2cnc3sc(NCCc4ccccn4)nn23)c1,inactive
18,CC(C)(CCl)C(=O)Nc1ccc(Sc2ccc(F)cc2)cc1,inactive
19,O=c1cc(COc2cccc(C(F)(F)F)c2)nc2sc3c(n12)CCCC3,inactive
20,CC(=O)c1ccc(Nc2nc(C(N)c3ccccc3)cs2)cc1 (configuration not stated),inactive
21,O=S(=O)(c1ccc(F)cc1)N1CCN(Cc2ccccc2C(F)(F)F)CC1,inactive
22,CC1(C(=O)NS(=O)(=O)c2ccc3ccccc3c2)CCN1C(=O)C1(c2ccc(Cl)cc2)CCC1 (configuration not stated),inactive
23,Cc1nc2c(OCc3ccc(Cl)cc3Cl)cccn2c1N(C)CC1CC1,20 µM (active)

row,SMILES,Potency
1,O=c1ccc2c(-c3ccccc3S(=O)(=O)O)c3ccc(O)c(O)c3oc-2c1O,10 µM (active)
2,CC(C)n1cnc2c(NCc3ccccc3)cc(OCC3CCN(C)CC3)cc21,31.6 µM (active)
3,COC(=O)c1cc(Cl)c(NC(C)=O)cc1OC,inactive
4,CC(C)(C)c1ccc(S(=O)(=O)Nc2ccc(O)c(Sc3nc4ccccc4s3)c2)cc1,inactive
5,COCCCN1CCC(NC(=O)c2cc(Cl)c(N)c3c2OCC3)CC1,inactive
6,COc1ccc(-c2nc3nc(C)cc(C)n3c2Nc2c(C)cccc2C)cc1,28.2 µM (active)
7,Cc1oc(-c2cccc(NC(=O)c3ccccc3)c2)nc1CNC(=O)c1cnc2ccccn2c1=O,inactive
8,COC(=O)[C@@H]1C[C@H](NC(=O)c2ccccc2C(F)(F)F)CN1Cc1cccc(O)c1,inactive
9,Oc1ccc2ccccc2c1N=Nc1nccs1,15.8 µM (active)
10,O=C1NC[C@H](Cc2ccc(O)cc2)N(C[C@@H]2CCCN2C[C@H](Cc2ccccc2)N2C[C@H](Cc3ccccc3)N(CC3CCCCC3)C(=O)C2=O)C1=O,inactive
11,CCCOc1ccc(F)cc1-c1cc(C(=O)Nc2ccc(F)c(Cl)c2)[nH]n1,inactive
12,COc1ccccc1Cc1c(-c2ccc(Cl)cc2)nc2ccc(Cl)cn12,inactive
13,CC(C)(C)C1CCc2c(sc(NC(=O)c3ccccc3F)c2C(=O)N2CCCCC2)C1 (configuration not stated),inactive
14,CCCc1ccc(C(O)c2ncc(-c3cccc(OC)c3)[nH]2)cc1 (configuration not stated),inactive
15,CC(O)CNCCOc1cccc(Oc2ccccc2)c1 (configuration not stated),inactive
16,O=c1c(CN2CCOc3ccc(CN4CCC(Oc5cccnc5)CC4)cc3C2)coc2ccccc12,28.2 µM (active)
17,CC(C)c1cccc(C(C)C)c1Nc1cn[nH]c1,inactive
18,CCN1CCN(C(=O)N[C@@H](C(=O)N[C@@H]2C(=O)N3[C@@H]2SC(C)(C)[C@H]3C(=O)O)c2ccccc2)C(=O)C1=O,inactive
19,CNc1cncc(-c2ccc(NS(C)(=O)=O)cc2)n1,inactive
20,Cc1c(C(=O)NCC2CCCN(C)C2)cnn1-c1nccc(-c2ccco2)n1 (configuration not stated),inactive
21,COc1ccccc1-c1ccc(C(=O)N(C)C(C)c2ccon2)c(N2CCN(c3ccccc3F)CC2)n1 (configuration not stated),inactive
22,Cc1nnc(C(=O)NC(C)(C)c2nc(C(=O)NCc3ccc(F)cc3)c(O)c(=O)n2C)o1,inactive
23,O=C(Nc1ccc(Cl)cc1)C1Cc2c(-c3ccc4c(c3)OCO4)ccnc2O1 (configuration not stated),inactive
